From the supplement of paper PMC10849652
The full data set covers some 7,900 targets. This sample favours those with a hit. About 0.6% of all pairs of compound and target were hits.

Tests used:
Experiment in all cases: log2 fold change, soluble protein after heating vs DMSO (PISA); higher = thermal stabilisation; K562 cells, 10 uM, 30 min; active = over 0.2 and 3.5 SD of the protein, either way, in both replicates (recomputed)
[1] = compound: CNC(=O)C1=CC=CC=C1NC2=NC(=NC=C2Cl)NC3=C(C=C(C=C3)N4CCOCC4)OC
In short: (§1)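 Values are thermal stability changes relative to control samples and are taken from duplicates. They are stated as log2 fold changes. Before quantification by TMTpro 16plex LC-MS/MS with equalised channel sums, K562 cells at 2×10^6 cells/mL were treated with 10 μM compound for 30 min, heated in aliquots for 3 min across 48°C-58°C, pooled, extracted in PBS with 0.5% NP-40 at 4°C, and centrifuged at 21,000xg for 90 min to give the soluble supernatant.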

rucaparib = compound: CNCc1ccc(-c2[nH]c3cc(F)cc4c3c2CCNC4=O)cc1 [rucaparib]
In short: as §1

encorafenib = compound: COC(=O)N[C@@H](C)CNc1nccc(-c2cn(C(C)C)nc2-c2cc(Cl)cc(NS(C)(=O)=O)c2F)n1 [encorafenib]
In short: as §1

[2] = compound: COC1=CC=C(C=C1)CN2C=CC3=C2C=C(C=C3)C(=O)NO
In short: as §1

alisertib = compound: COc1cc(Nc2ncc3c(n2)-c2ccc(Cl)cc2C(c2c(F)cccc2OC)=NC3)ccc1C(=O)O [alisertib]
In short: as §1

[3] = compound: COc1cccc2cc(-c3nc([C@H]4CC[C@H](C(=O)O)CC4)n4ncnc(N)c34)[nH]c12
In short: as §1

gefitinib = compound: COc1cc2ncnc(Nc3ccc(F)c(Cl)c3)c2cc1OCCCN1CCOCC1 [gefitinib]
In short: as §1

alvocidib = compound: CN1CC[C@H](c2c(O)cc(O)c3c(=O)cc(-c4ccccc4Cl)oc23)[C@H](O)C1 [alvocidib]
In short: as §1

Tubastatin A = compound: CN1CCc2c(c3ccccc3n2Cc2ccc(C(=O)NO)cc2)C1 [Tubastatin A]
In short: as §1

defactinib = compound: CNC(=O)c1ccc(Nc2ncc(C(F)(F)F)c(NCc3nccnc3N(C)S(C)(=O)=O)n2)cc1 [defactinib]
In short: as §1

[4] = compound: COC(=O)[C@H](CCSC)NC(=O)C1=C(C=C(C=C1)NC[C@H](CS)N)C2=CC=CC=C2
In short: as §1

zotarolimus = compound: CO[C@H]1C[C@@H]2CC[C@@H](C)[C@@](O)(O2)C(=O)C(=O)N2CCCC[C@H]2C(=O)O[C@H]([C@H](C)C[C@@H]2CC[C@H](n3cnnn3)[C@H](OC)C2)CC(=O)[C@H](C)/C=C(\C)[C@@H](O)[C@@H](OC)C(=O)[C@H](C)C[C@H](C)/C=C/C=C/C=C/1C [zotarolimus]
In short: as §1

idasanutlin = compound: COc1cc(C(=O)O)ccc1NC(=O)[C@@H]1N[C@@H](CC(C)(C)C)[C@](C#N)(c2ccc(Cl)cc2F)[C@H]1c1cccc(Cl)c1F [idasanutlin]
In short: as §1

[5] = compound: COc1cc2nc(-c3cc(F)ccc3O)nc(N[C@@H]3CNC[C@H]3C(C)(C)O)c2cc1OC
In short: as §1

lapatinib = compound: CS(=O)(=O)CCNCc1ccc(-c2ccc3ncnc(Nc4ccc(OCc5cccc(F)c5)c(Cl)c4)c3c2)o1 [lapatinib]
In short: as §1

saracatinib = compound: CN1CCN(CCOc2cc(OC3CCOCC3)c3c(Nc4c(Cl)ccc5c4OCO5)ncnc3c2)CC1 [saracatinib]
In short: as §1

[6] = compound: CNc1nc(-c2ccc3c(N)n[nH]c3c2)cc(N2C[C@@H](C(=O)NC3CCCCC3)CC[C@H]2C)n1
In short: as §1

sotrastaurin = compound: CN1CCN(c2nc(C3=C(c4c[nH]c5ccccc45)C(=O)NC3=O)c3ccccc3n2)CC1 [sotrastaurin]
In short: as §1

filanesib = compound: CON(C)C(=O)N1N=C(c2cc(F)ccc2F)S[C@@]1(CCCN)c1ccccc1 [filanesib]
In short: as §1

pictilisib = compound: CS(=O)(=O)N1CCN(Cc2cc3nc(-c4cccc5[nH]ncc45)nc(N4CCOCC4)c3s2)CC1 [pictilisib]
In short: as §1

Measured: log2 fold change

PPP2R5C isoform 2 (UniProt Q13362)
Chain of UniProt Q13362 (Q13362 whole entry, looked up): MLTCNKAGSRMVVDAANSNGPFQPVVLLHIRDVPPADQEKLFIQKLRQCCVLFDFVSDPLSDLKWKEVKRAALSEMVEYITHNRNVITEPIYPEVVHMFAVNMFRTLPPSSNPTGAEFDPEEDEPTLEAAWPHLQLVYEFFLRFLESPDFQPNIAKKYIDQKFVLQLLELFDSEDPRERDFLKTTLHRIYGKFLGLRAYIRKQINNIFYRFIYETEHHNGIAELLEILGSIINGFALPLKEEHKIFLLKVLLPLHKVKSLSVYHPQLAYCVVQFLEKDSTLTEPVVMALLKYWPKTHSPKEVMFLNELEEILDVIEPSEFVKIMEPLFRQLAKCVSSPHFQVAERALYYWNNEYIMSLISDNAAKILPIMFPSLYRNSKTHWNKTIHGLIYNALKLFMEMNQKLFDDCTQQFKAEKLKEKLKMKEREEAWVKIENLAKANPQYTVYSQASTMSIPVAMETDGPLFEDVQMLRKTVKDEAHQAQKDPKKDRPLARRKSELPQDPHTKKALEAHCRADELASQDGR
inactive: [1] -0.017 | rucaparib -0.063 | encorafenib 0.003 | [2] 0.159 | alisertib 0.005 | [3] -0.009

PPP1R12B isoform 6 (UniProt O60237)
Chain of UniProt O60237 (O60237 whole entry, looked up): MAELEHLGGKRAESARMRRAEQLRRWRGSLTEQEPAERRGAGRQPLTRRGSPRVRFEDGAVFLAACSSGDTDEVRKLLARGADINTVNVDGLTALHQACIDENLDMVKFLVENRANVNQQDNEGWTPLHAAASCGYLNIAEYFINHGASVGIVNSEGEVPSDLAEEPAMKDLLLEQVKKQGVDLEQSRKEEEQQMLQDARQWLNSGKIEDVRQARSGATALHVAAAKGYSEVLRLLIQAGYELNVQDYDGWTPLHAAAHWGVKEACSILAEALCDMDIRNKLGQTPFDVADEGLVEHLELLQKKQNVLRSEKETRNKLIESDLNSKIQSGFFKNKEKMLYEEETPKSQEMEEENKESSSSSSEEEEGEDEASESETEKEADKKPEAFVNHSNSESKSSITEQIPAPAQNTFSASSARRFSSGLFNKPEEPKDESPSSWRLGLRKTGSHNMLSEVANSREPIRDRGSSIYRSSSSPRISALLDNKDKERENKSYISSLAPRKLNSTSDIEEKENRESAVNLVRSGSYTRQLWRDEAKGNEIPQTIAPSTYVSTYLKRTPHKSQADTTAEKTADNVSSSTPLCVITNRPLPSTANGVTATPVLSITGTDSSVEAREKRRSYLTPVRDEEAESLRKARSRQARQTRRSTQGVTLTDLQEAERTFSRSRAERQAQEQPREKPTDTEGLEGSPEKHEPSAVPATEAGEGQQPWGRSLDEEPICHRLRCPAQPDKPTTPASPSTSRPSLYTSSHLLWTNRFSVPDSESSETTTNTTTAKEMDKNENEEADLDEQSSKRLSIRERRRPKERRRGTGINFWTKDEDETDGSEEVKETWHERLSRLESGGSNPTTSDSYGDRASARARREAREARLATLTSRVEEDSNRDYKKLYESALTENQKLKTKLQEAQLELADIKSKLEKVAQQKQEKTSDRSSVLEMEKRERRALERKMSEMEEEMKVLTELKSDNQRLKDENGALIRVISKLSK
inactive: [1] 0 | gefitinib 0.077

PDE4A (UniProt P27815)
Chain of UniProt P27815 (P27815 whole entry, looked up): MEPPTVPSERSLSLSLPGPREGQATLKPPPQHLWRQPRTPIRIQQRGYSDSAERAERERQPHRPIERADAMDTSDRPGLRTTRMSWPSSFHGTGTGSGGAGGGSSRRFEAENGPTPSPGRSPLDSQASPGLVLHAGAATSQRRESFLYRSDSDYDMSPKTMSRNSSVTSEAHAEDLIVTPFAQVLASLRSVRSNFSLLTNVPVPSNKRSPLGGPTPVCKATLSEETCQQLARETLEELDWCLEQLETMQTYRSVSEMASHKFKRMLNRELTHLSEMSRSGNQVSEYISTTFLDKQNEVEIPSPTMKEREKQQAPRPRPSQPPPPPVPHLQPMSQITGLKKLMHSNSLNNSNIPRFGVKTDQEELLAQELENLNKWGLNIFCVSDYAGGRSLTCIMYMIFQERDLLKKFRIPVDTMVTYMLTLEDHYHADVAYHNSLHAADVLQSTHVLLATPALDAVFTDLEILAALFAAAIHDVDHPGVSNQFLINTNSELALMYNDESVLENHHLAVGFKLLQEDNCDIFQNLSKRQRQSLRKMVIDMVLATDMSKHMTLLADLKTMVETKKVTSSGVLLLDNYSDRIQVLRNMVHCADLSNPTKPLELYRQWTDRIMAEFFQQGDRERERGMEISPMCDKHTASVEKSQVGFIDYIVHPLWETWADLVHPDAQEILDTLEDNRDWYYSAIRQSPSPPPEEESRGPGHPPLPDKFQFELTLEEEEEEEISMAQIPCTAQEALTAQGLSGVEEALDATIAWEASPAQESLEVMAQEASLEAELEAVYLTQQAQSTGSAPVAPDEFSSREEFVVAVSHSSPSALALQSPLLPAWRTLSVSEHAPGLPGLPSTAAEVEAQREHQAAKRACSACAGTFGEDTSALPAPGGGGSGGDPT
inactive: alvocidib -0.263 | Tubastatin A 0.054 | [1] 0.017 | defactinib -0.145 | [4] -0.018 | [2] -0.442 | zotarolimus 0.07 | idasanutlin 0.098 | [5] 0.112 | lapatinib -0.016

PRKX (UniProt P51817)
Chain of UniProt P51817 (P51817 whole entry, looked up): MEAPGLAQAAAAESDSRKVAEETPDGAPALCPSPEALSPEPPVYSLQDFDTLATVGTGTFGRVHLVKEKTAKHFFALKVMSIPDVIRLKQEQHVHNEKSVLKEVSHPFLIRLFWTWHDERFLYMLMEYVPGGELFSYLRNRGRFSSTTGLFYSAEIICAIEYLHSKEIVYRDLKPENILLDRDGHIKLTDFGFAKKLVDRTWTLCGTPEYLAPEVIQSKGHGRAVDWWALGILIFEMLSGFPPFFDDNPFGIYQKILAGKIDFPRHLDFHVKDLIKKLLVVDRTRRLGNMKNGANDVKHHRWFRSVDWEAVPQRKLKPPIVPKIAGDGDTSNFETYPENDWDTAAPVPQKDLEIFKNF
inactive: [1] -0.139 | alisertib 0.014 | [3] 0.098

PCBP2 (UniProt F8VZX2)
inactive: saracatinib 0.009 | alvocidib -0.3 | [1] 0.06 | [6] 0.084 | [2] 0.03 | zotarolimus 0.158 | alisertib -0.04 | gefitinib -0.111 | [3] -0.018

PKM isoform 2 (UniProt P14618)
Chain of UniProt P14618 (P14618 whole entry, looked up): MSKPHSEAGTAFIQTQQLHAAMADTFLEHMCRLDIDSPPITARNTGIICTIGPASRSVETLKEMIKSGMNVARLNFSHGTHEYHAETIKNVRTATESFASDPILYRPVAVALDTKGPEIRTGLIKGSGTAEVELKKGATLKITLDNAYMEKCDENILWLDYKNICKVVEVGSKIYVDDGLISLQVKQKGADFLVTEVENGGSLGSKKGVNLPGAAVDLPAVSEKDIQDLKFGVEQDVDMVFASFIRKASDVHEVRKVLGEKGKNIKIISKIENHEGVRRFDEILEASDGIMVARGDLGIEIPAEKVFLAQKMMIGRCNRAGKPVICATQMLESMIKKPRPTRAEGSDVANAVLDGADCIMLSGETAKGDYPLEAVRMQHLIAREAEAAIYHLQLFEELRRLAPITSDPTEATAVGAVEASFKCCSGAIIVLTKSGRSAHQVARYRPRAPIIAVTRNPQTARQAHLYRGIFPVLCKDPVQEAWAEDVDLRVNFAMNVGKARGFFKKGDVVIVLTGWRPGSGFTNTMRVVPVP
inactive: saracatinib 0.202 | sotrastaurin -0.133 | Tubastatin A -0.052 | defactinib -0.045 | rucaparib 0.125 | [6] -0.063 | encorafenib -0.09 | [4] -0.081 | [2] 0.141 | filanesib 0.04 | idasanutlin -0.049 | alisertib -0.139 | [5] 0.141 | gefitinib -0.056 | [3] 0.059 | lapatinib -0.115 | pictilisib 0.109

PIAS4 (UniProt Q8N2W9)
Chain of UniProt Q8N2W9 (Q8N2W9 whole entry, looked up): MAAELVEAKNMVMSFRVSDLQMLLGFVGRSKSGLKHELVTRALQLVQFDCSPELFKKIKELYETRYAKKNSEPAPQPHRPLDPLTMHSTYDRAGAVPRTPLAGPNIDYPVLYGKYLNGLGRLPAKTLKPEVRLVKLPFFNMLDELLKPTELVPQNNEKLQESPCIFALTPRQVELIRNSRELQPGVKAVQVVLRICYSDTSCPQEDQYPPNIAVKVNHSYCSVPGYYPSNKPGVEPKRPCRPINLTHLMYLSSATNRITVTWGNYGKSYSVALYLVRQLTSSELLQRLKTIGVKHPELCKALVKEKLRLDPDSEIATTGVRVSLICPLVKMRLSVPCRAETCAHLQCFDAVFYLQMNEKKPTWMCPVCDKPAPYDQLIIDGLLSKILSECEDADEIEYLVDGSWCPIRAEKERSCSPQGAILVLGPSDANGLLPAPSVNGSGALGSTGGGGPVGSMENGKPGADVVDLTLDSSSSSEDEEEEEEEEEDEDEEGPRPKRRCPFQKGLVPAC
inactive: saracatinib -0.207 | Tubastatin A -0.057 | [6] -0.043 | [2] 0.049 | alisertib -0.566 | [5] 0.069 | [3] -0.167 | lapatinib -0.017 | pictilisib -0.257

POLR2E (UniProt P19388)
inactive: saracatinib -0.077 | alvocidib 0.212 | Tubastatin A -0.009 | [1] -0.076 | defactinib 0.216 | rucaparib 0.153 | [6] 0.104 | encorafenib 0.025 | [4] -0.081 | [2] 0.095 | zotarolimus -0.065 | idasanutlin -0.061 | alisertib -0.21 | gefitinib 0.007 | [3] 0.029 | lapatinib -0.013 | pictilisib 0.063
active: [5] 0.291

PSMB9 (UniProt P28065)
Chain of UniProt P28065 (P28065 whole entry, looked up): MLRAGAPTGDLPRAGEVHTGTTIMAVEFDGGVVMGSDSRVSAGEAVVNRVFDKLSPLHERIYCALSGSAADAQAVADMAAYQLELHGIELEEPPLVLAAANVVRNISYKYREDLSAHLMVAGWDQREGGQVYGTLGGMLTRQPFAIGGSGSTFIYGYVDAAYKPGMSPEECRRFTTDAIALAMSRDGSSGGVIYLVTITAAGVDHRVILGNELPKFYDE
inactive: sotrastaurin 0.074 | alvocidib 0.071 | [1] 0.062 | defactinib -0.008 | rucaparib 0.296 | encorafenib -0.22 | [4] 0.094 | [2] 0.25 | filanesib 0.189 | zotarolimus -0.08 | idasanutlin -0.028 | [5] 0.246 | lapatinib -0.064 | pictilisib -0.006
